rat GALR2 agon: agonists of rat galanin receptor 2 (GALR2). cell-based GALR2 agonist screen. activation, % at 10 µM. 0.5% of 16,000 active. AID 833; in the data active = activation above about 15%
Target sequence (O08726 whole entry, looked up): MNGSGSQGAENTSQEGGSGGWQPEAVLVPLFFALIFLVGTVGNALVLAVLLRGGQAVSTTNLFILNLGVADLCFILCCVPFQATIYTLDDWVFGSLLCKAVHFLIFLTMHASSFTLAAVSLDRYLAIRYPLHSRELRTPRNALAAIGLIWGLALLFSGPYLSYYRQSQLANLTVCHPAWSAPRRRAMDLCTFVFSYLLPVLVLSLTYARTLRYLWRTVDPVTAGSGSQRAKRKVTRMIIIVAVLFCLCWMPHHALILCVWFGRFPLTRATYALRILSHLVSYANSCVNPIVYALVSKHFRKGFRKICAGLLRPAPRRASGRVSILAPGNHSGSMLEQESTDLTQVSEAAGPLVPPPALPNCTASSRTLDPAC
Nox1 inhibitor: blocks human NADPH oxidase 1 activity; HT29 cells, luminol chemiluminescence ROS; Q9Y5S8; inhibition, % at 6.7 µM; 0.81% of 16,000 active
luminol inh ctr: counter-screen for Nox1 inhibitors: inhibitors of luminol chemiluminescence | inhibition, % at 6.7 µM | AID 1823 | 0.4% of 16,000 active | HRP/luminol/H2O2 chemiluminescence counterscreen; also: reference of the scale not given here
Numbers without * were called inactive. Sampled rows, rich in hits. Any-hit rate of the full collection: about 1.6%. Rule as the data show it, unless noted: active = inhibition above about 75%; inactive = the rest.

SMILES	rat GALR2 agon	Nox1 inhibitor	luminol inh ctr
Cn1cnc([N+](=O)[O-])c1Sc1ccc(C(F)(F)F)cn1	35*	-88	3
COC(=O)c1cnc(Sc2ccccc2N)c([N+](=O)[O-])c1	-1	12	-7
O=C(CN1C(=O)c2ccccc2C1=O)NCc1ccc(N2CCOCC2)cc1	4	-17	2
Cc1ccc(NC(=S)NNC(=O)c2ccc[nH]2)cc1Cl	-8	17	4
O=C(CSc1nc(-c2ccccc2)ns1)N1CCN(c2ccccc2)CC1	-5	-24	-3
COc1ccc(C(=O)NNc2c([N+](=O)[O-])cc(C(F)(F)F)cc2[N+](=O)[O-])cc1	-4	89*	4
CS(=O)(=O)/C(C#N)=C\c1ccc(Cl)s1	-5	-9	-5
Cc1noc(NC(=O)NC(=O)c2cc(F)c(N(C)C)c(F)c2)c1C	36*	-74	4
CCCSc1ncccc1C(=O)Nc1cccc2nonc12	-7	-61	-1
Nc1nc(NCc2ccco2)n[nH]1	-2	94*	90*
Cc1nn(Cc2nnc(SCC(=O)Nc3cccc(C(F)(F)F)c3)n2C)c(C)c1[N+](=O)[O-]	4	11	-6
COc1ccc(CN(Cc2cccn2C)S(=O)(=O)c2cccc(C(F)(F)F)c2)cc1	-9	-3	-3
O=S(=O)(Nc1ccc(Cl)cc1)c1c(F)cccc1F	-7	-7	-2
Cc1nn(C)c(Sc2ccc(C(F)(F)F)cn2)c1[N+](=O)[O-]	-8	-8	-7
Cn1c(CSc2ccccc2)n[nH]c1=S	-6	-9	8
Cc1onc(-c2ccccc2)c1C(=O)Oc1ccccc1N1CCOCC1	-4	-19	2
Cc1cc(S(=O)(=O)NCCNc2ccc(C(F)(F)F)cc2[N+](=O)[O-])c(C)cc1Cl	-5	-6	-1
CN(C)c1cc(NNS(=O)(=O)c2cccc(C(F)(F)F)c2)nc(N(C)C)c1C#N	-4	66	80*
FC(F)(F)c1ccc2c(c1)Nc1ccccc1S2	-11	102*	10
OC1(C(F)(F)F)CC(c2ccc3c(c2)Nc2ccccc2S3)=NN1 (stereo not given)	-11	-44	4
Cc1cc(=O)n2[nH]c(-c3sc4ccc(Cl)cc4c3C)cc2n1	-7	26	-2
O=S(=O)(NCCN1CCCC1)c1ccc(C(F)(F)F)cc1	-4	-45	1
COc1ccccc1C1OC(=O)C[C@@H]1C(=O)Nc1nncs1 (stereo not given in full)	-8	-5	0
COCCCNC(=S)NNC(=S)Nc1ccccc1	-5	91*	4
CSC(SC)=C(C#N)C#N	-9	-100	0
SMILES	rat GALR2 agon	Nox1 inhibitor	luminol inh ctr
CCOC(=O)C1=C(Nc2ccc(OC(C)=O)cc2)C(=O)N(C(C)(C)C)C1	-3	84*	4
COc1cscc1C(=O)NC(=O)Nc1ccc(F)cc1F	-9	-24	1
CC(=O)N(C(C)=O)N(C)c1nc(-c2ccccc2)ns1	1	3	-4
O=c1ccc(-c2ccncc2)n[nH]1	23*	-46	-3
N#CC(=C1C=CC(=NO)C=C1)c1ccccc1	-9	37	-3
NC(=O)C1CCN(CC(O)c2ccccc2)CC1 (stereo not given)	-4	-52	-2
S=c1[nH]nc(Cc2ccccc2)n1Cc1ccccc1	-8	-9	6
CCCCNC(=O)NNc1cc(N(C)C)c(C#N)c(N(C)C)n1	-5	11	7
CN1CCN(c2ccc(NS(=O)(=O)c3cccc(C(F)(F)F)c3)cc2)CC1	-7	94*	67
CCOC(CC(=O)NNC(=O)c1ccc(C(F)(F)F)cc1)OCC	-1	-55	2
CCCS(=O)(=O)c1csc(C(=O)OC)c1NNS(=O)(=O)c1ccccc1C(F)(F)F	-4	-50	5
c1ccc(CC2=NNC(Cc3ccccc3)=NN2)cc1	-6	-86	-2
Cc1nnsc1C(=O)NC(=O)Nc1cc(C(F)(F)F)cc(C(F)(F)F)c1	-11	-15	-3
O=C(NNc1c([N+](=O)[O-])cc(C(F)(F)F)cc1[N+](=O)[O-])c1ccccc1-n1cccc1	-9	102*	-9
COC(=O)c1ccc(-c2nnco2)cc1	-7	4	-1
CC(=O)c1ccc(NCN2C(=O)/C(=C\N(C)C)NC2=S)cc1	-7	100*	10
COc1cc([N+](=O)[O-])c(OC)cc1SCC(=O)NNC(=S)Nc1ccc(F)cc1	-3	21	83*
COc1ccc(-c2c(C#N)c(=O)[nH]c3c2c(C)nn3-c2ccccc2)cc1	-6	-1	-3
COc1ccc(NC(=O)c2c(-c3c(Cl)cccc3Cl)noc2C)cn1	-6	-13	-1
Cc1ccc(-c2cc(Cc3ccncc3)c(=O)[nH]n2)cc1	-5	8	-3
ON/C=N/c1nnc(C(F)(F)F)s1	-2	80*	-4
CC(=O)c1ccc(Cl)c(-n2cccc2)c1	-8	6	-8
N/C(=N\O)c1ccc(Oc2c(Cl)cncc2Cl)cc1	0	-1	-5
N#Cc1nccc2ccccc12	-6	-21	1
Cc1ccc(CNC(=S)NCCO)cc1	-3	-18	3
SMILES	rat GALR2 agon	Nox1 inhibitor	luminol inh ctr
CN(C)c1ccc(/C=C(\C#N)c2ccc([N+](=O)[O-])cc2)cc1[N+](=O)[O-]	-7	-14	17
Cn1c(CC2Sc3ccccc3NC2=O)nnc1SCC(=O)Nc1cccc(C(F)(F)F)c1 (stereo not given)	14	17	93*
COc1ccccc1NNC(=O)c1cc(C(C)(C)C)nn1Cc1ccccc1	-7	91*	0
CCOC(=O)NC(=S)N(C)C	-8	8	-2
N#CCOc1nc(-c2ccccc2)cc(-c2ccco2)c1C#N	22*	-45	2
CCOC(=O)/C(C#N)=C/Nc1cccnc1Oc1ccc(C)c2c1CCC2	27*	-13	0
FC(F)(F)c1ccnc(NCc2ccco2)n1	-8	-20	-2
Cc1cc(C)cc(NC(=O)Nc2ccc(N3CCCCC3)cc2)c1	-1	85*	-9
COc1ccc2c(c1)CCCN2Cc1c[nH]c2ccccc12	-1	101*	-12
N#CC(c1ccc(Cl)cc1)N1CCOCC1 (stereo not given)	-8	-20	3
COC(=O)c1ccccc1SCC(C)=O	-7	-6	-4
COC(=O)c1ccccc1C(=O)c1cc(C)c(O)c(C)c1	-3	-1	-11
COC(=O)c1sccc1NS(=O)(=O)c1ccc(C(=O)OC)n1C	-8	-13	2
O=C(Nc1ccccc1N1CCCCC1)c1ccco1	-9	-9	3
CCOC(=O)C(=CNNc1ccccc1)C(=O)OCC	0	-19	6
O=C(NNc1ccc(-c2csnn2)cc1)c1ccc(Cl)cc1	5	56	75*
O=[N+]([O-])c1cc(C(F)(F)F)cc([N+](=O)[O-])c1N/N=C/c1ccccc1O	-9	22	-1
O=C(Oc1ccccc1)c1cccnc1Oc1ccccc1	-6	16	-10
O=S(=O)(Oc1cccc2[nH]ccc12)c1ccc(F)cc1F	-7	-13	-1
CCOC(=O)C(O)(C(=O)OCC)C1Cc2ccccc2C1=O (stereo not given)	-6	-45	2
CCO/C(C)=N/OC(=O)Nc1ccc(OC(F)(F)F)cc1	-4	-57	-1
Cc1ccc(C)c(N=Cc2cc(Cl)cc(Cl)c2O)c1	16*	9	4
CC1CN(c2ccccc2OC(=O)Nc2ccc(OC(F)(F)F)cc2)CC(C)O1 (stereo not given)	-7	101*	15
COC(=O)C1=C(NC(C)=O)CCC(C(=O)OC)C1 (stereo not given)	-7	-45	-5

Bioassay records (PubChem BioAssay)
